# Reference: PubChem BioAssay AID504882 (Broad Institute, 2011)
# Among all 1,200 compounds or so, about 290 (24%) were called active. Another 9% or so got no clear call; they are omitted. How the calls were made is not given here. These entries were drawn from the full list. Entries with a potency or affinity are not part of this list.
# Assay: cytotoxicity in EBV lymphoblastoid cells, dose response, cytotoxicity control, cell-based, plate reader, cherry-picks, set 2 (AID 504882)
# Conditions: EBV lymphoblastoid cells (LCL) viability; series mostly up to 19.5 µM
row,SMILES,outcome
1,Oc1[nH]c2ccccc2c1N=Nc1c(F)c(F)c(Cl)c(F)c1F,inactive
2,O=C(Nc1cccc(C(=O)O)c1)Nc1ccccc1Cl,inactive
3,CCn1nnc2cc(C(=O)NCCc3ccccc3F)ccc21,inactive
4,CCc1ccc(/C=N/NC(=O)c2ccccn2)cc1,inactive
5,Cc1ccc(C(=O)Nc2nnc(SCC(=O)N3CCCc4ccccc43)s2)cc1,inactive
6,CCC(Oc1ccccc1)C(=O)NC1CCSC1=O (stereo not given),inactive
7,O=C(O)/C=C/c1ccc2ccccc2n1,inactive
8,CN(C)CCN(Cc1ccc(Cl)cc1)c1ccccn1,inactive
9,Cc1ccc(C(=O)Nc2cccc(C(=O)O)c2)cc1S(=O)(=O)N1CCCCC1,inactive
10,CCCCN(c1ccccc1)c1ncnc(N)c1[N+](=O)[O-],inactive
11,O=C(N/N=C/c1cccc(O)c1)c1ccc2c(c1)OCCO2,inactive
12,O=C(NN1C(=O)C2C3C=CC(C4CC34)C2C1=O)c1cccc(Cl)c1 (stereo not given),inactive
13,CC(C)(C)n1nc(-c2ccc(F)cc2)c2c(N)ncnc21,inactive
14,COc1cc(OC)cc(-c2cc3nc(C)c(CCC(=O)O)c(C)n3n2)c1,inactive
15,CN(C)CC(C)(C)CNS(=O)(=O)c1ccc(OC(F)(F)F)cc1,inactive
16,COc1cccc(C2=CC(=O)C[C@H](c3ccc4c(c3)OCO4)C2)c1,inactive
17,CCCCCCNC(=O)O[C@]12C[C@@H](C(=O)OC)[C@@H](C(=O)OC)C[C@@]1(O)CN(S(=O)(=O)c1ccc(C)cc1)C2,inactive
18,COC(=O)CN(c1ccccc1F)S(=O)(=O)c1ccc(C)cc1,inactive
19,CN(CCNC(=O)C1CCN(S(=O)(=O)N2CCOCC2)CC1)CCc1ccccc1,inactive
20,O=c1c2cnn(-c3ccccc3)c2nc(-c2cccs2)n1-c1ccc(Cl)cc1,inactive
21,NNC(=O)c1cccc(COc2ccc3c(c2)CCC3)c1,inactive
22,S=c1[nH]nc(C2CCCCC2)n1/N=C/c1ccncc1,inactive
23,N#CC1=C(N)C(C#N)(C#N)C(c2cccnc2)C2CC(c3ccccc3)CC=C12 (stereo not given),inactive
24,COc1cc(CC(=O)N(c2ccccc2)c2nc(C)cs2)cc(OC)c1OC,inactive
25,O=C(CN1C(=O)c2ccccc2S1(=O)=O)Nc1ncc(Cl)cc1Cl,inactive
26,Cc1ccc(-n2c(=O)c3c(c4cc(C)ccc4n3C)n(CC(=O)NCC3CCCO3)c2=O)cc1 (stereo not given),inactive
27,COc1ccc(C)cc1S(=O)(=O)N(CC(=O)Nc1cc([N+](=O)[O-])ccc1C)c1ccc(C)c(C)c1,inactive

row,SMILES,outcome
1,O=C(c1sc2cc([N+](=O)[O-])ccc2c1Cl)N1CCOCC1,inactive
2,Cc1cc(N=Cc2c(O)ccc3cc(Br)ccc23)no1,inactive
3,Cc1cc(=O)[nH]c(N/N=C/c2ccc(C)o2)n1,inactive
4,CC(=O)Nc1cccc(-c2cnc(N)c(C(=O)c3cccnc3)n2)c1,inactive
5,O=C(O)c1cc(=O)c2c(OCC(O)COc3cccc4oc(C(=O)O)cc(=O)c34)cccc2o1,inactive
6,Cn1cc(SCC(=O)NCC2CCCO2)c2ccccc21 (stereo not given),inactive
7,Cc1ccc(-n2c(C)c([N+](=O)[O-])c3ccc(O)c(CN(C)C)c32)cc1,inactive
8,NC1=NC(=O)NC1(c1ccccc1)c1ccccc1,inactive
9,Cn1nc(-c2ccc(N3CCOCC3)c(NS(=O)(=O)c3ccccc3)c2)c2ccccc2c1=O,inactive
10,COc1ccccc1N1CCN(C(=O)CCC(=O)N2CCN(c3ccc(F)cc3)CC2)CC1,inactive
11,COc1ccc(/C=C/C(=O)OCC(=O)NCc2ccco2)cc1OC,inactive
12,COc1ccc2cc(-c3cc(C(=O)OCC(=O)NC4CCS(=O)(=O)C4)c4ccccc4n3)ccc2c1 (stereo not given),inactive
13,CCOc1ccc(C(=O)NC(=S)N(Cc2ccccc2)Cc2ccccc2)cc1,inactive
14,O=C(CCCOc1ccccc1)N1CCN(c2ccccc2)CC1,inactive
15,CCn1c(CCNC(=O)c2ccc(OC)cc2)nnc1SCc1ccc(Cl)cc1Cl,inactive
16,CC1S/C(=C(\C#N)C(=O)NCc2ccco2)N(Cc2ccco2)C1=O (stereo not given),inactive
17,Cc1onc(-c2c(Cl)cccc2Cl)c1C(=O)N[C@@H]1C(=O)N2[C@@H]1SC(C)(C)[C@@H]2C(=O)O,inactive
18,Cc1cc(C)nc(SCC(=O)OCN2C(=O)c3ccccc3C2=O)n1,inactive
19,Nc1ccccc1SC1CC(=O)N(c2ccccc2Cl)C1=O (stereo not given),inactive
20,Cc1ccccc1C(=O)N1CCN(c2ccc(NC(=O)c3ccco3)cc2Cl)CC1,inactive
21,CCOc1ccccc1NC(=O)Cn1c(=O)sc2ccccc21,inactive
22,COc1ccc(C(Nc2ccccn2)c2oc(CO)cc(=O)c2O)cc1 (stereo not given),inactive
23,CC(=O)c1ccc(NC(=O)c2noc3c2CCC3)cc1,inactive
24,O=c1nc(N/N=C/C=C/c2ccccc2)cn[nH]1,inactive
25,Cc1ccc(S(=O)(=O)NC(CC(C)C)C(=O)NCC(c2ccco2)N2CCCCC2)cc1 (stereo not given),inactive
26,COc1ccc(S(=O)(=O)NC(CC(=O)NCc2ccco2)C(C)C)cc1 (stereo not given),inactive
27,Cc1nnc(SCC(=O)N2CCC(c3noc4ccc(F)cc34)CC2)s1,inactive

row,SMILES,outcome
1,CCC(=O)NC(=S)Nc1ccccc1C(F)(F)F,inactive
2,COc1ccc(NC(=O)C[C@H]2C(=O)N(CCc3ccccc3)C[C@@H]2c2ccc(OC)cc2)cc1,inactive
3,CC(C)c1cc(NC(=O)c2ccccc2)cc(C(C)C)c1O,inactive
4,O=C1OCC2=C1C(c1ccc3c(c1)OCO3)c1cc3c(cc1O2)OCO3 (stereo not given),inactive
5,CCCCCC(=O)NC(=S)Nc1ccc(Br)cc1C,inactive
6,Cc1cc(C(=O)CN2C(=O)c3ccccc3C2=O)c(C)n1Cc1cccs1,inactive
7,COc1ccc(C(=O)N(CN2CCCC2=O)c2cc(C)on2)cc1OC,inactive
8,Cn1c(=O)[nH]c(=O)c2c1nc(CN1CCOCC1)n2CCCc1ccccc1,inactive
9,Cc1c(NC(=O)c2cc(-c3cccs3)nc3ccccc23)c(=O)n(-c2ccccc2)n1C,inactive
10,CN(C1CCCCC1)S(=O)(=O)c1ccc(C(=O)N2CCN(c3nc4ccccc4s3)CC2)cc1,inactive
11,O=C(CN1C(=O)CCOc2ccccc21)Nc1ccc(Cl)c(S(=O)(=O)N2CCOCC2)c1,inactive
12,Cc1cccc(CNc2ncnc3ccc(-c4ccoc4)cc23)c1,inactive
13,COc1cc(-c2nc(C(=O)NCC3CCCO3)cc3c2[nH]c2ccccc23)cc(OC)c1OC (stereo not given),inactive
14,CC(C)CC1C(=O)N(Cc2cn(CC3CCCCC3)nn2)CCS(=O)(=O)N1Cc1ccc(-c2ccc(F)nc2)cc1 (stereo not given),inactive
15,CCOC(=O)OC(C)OC(=O)[C@@H]1N2C(=O)[C@@H](NC(=O)[C@H](N)c3ccccc3)[C@H]2SC1(C)C (stereo not given in full),inactive
16,CCCc1cc(=O)[nH]c(SCC(=O)NC2CCCCC2)n1,inactive
17,Cc1ccc(C)c(N2CCN(S(=O)(=O)c3ccc4c(c3)CCN4C(=O)CCC(=O)O)CC2)c1,inactive
18,Cc1ccnc(SCCn2c(N3CCN(c4ccccc4)CC3)nc3c2c(=O)[nH]c(=O)n3C)n1,inactive
19,O=C(CCC(=O)NNC(=O)Nc1cccc(Cl)c1)NCc1ccccc1,inactive
20,Cc1ccccc1C(=O)NC(=S)Nc1ccc(N2CCN(C(=O)c3ccccc3)CC2)cc1,inactive
21,COCCNC(=O)NC12CC3(C)CC(C)(CC(C)(C3)C1)C2,inactive
22,COCCn1c(SCc2ccc(C(=O)OC)o2)nnc1-c1c[nH]c2ccccc12,inactive
23,COc1ccc(C(=O)Nc2cccc(C(=O)N/N=C/c3ccc(OC)cc3OC)c2)cc1,inactive
24,CCOc1ccc(OCc2cccc(C(=O)N3CCCC3)c2)cc1,inactive
25,O=S(=O)(N/N=C/c1ccccc1F)c1ccccc1,inactive
26,CSc1nc2cc3c(cc2n1C(=O)c1ccc(C)cc1)OCCO3,inactive
27,Nc1cc2ccncc2c2ccccc12,inactive

row,SMILES,outcome
1,CC(C)NCC(O)COc1cccc2ccccc12 (stereo not given),inactive
2,COc1ccc(-n2c(C)c([N+](=O)[O-])c3ccc(O)c(CN(C)C)c32)cc1,inactive
3,Cc1ccc(C(=O)NCC(=O)N(C)Cc2cccc(F)c2)s1,inactive
4,COc1ccc(-n2c(C)c(C(C)=O)c3cc(O)ccc32)cc1,inactive
5,CC(CNC1CCCCC1)OC(=O)c1ccccc1 (stereo not given),inactive
6,CC(C)c1ccc(OCc2cccc(C(=O)N/N=C/c3cccnc3)c2)cc1,inactive
7,CC(C)(C)c1ccc(-c2noc(CCC(N)=O)n2)cc1,inactive
8,COCCn1c(SCC(=O)NCc2ccco2)nnc1-c1c[nH]c2ccccc12,inactive
9,CCOC(=O)C1=C(C)NC(C)=C(C(=O)OCC)C1C(=O)OCC(=O)N(C)C1CCS(=O)(=O)C1 (stereo not given),inactive
10,COc1ccc(-c2csc3ncnc(NCCCO)c23)cc1,inactive
11,COc1cccc(CC(=O)NNC(=O)c2ccc3c(c2)OCO3)c1,inactive
12,COc1cc(C2NC(=O)NC(C)=C2C(=O)OC2CCCC(C)C2)cc(Br)c1O (stereo not given),inactive
13,CCCN(CC)c1ncnc2[nH]ncc12,inactive
14,Cc1cc(N2CCOCC2)c2c(N)c(Br)cc(C)c2n1,inactive
15,CCOc1ccccc1C(=O)NC1CC2CCCC(C1)N2Cc1nnnn1Cc1ccco1 (stereo not given),inactive
16,Nc1ncnc(N2CCc3ccccc32)c1[N+](=O)[O-],inactive
17,CCn1c2ccccc2c2cc(NC(=O)c3ccccc3-c3ccccc3C(=O)O)ccc21,inactive
18,CCn1c(NC(=O)c2ccc(C)cc2)c2ccccc2nc1=O,inactive
19,CC(=O)Nc1ccc(C=NNc2nnc(NN=Cc3ccc(NC(C)=O)cc3)c3ccccc23)cc1,inactive
20,CCCN(CCC)c1ncnc2nc[nH]c12,inactive
21,COc1ccc(CC(C)NCC(O)c2ccc(O)c(NC=O)c2)cc1 (stereo not given),inactive
22,O=C(c1cccs1)N1CC=C(c2ccccc2)CC1,inactive
23,CCN1C(=O)[C@@H]2[C@@H](c3ccc(-c4ccc(Cl)c(Cl)c4)cc3)N3CCC[C@@]3(C(=O)OC)[C@@H]2C1=O,inactive
24,CCOC(=O)N1CCN(C(=O)C2CCC(=O)N(Cc3ccccc3OC)C2)CC1 (stereo not given),inactive
